Compound activity as filed in PubChem BioAssay.
HT1080 IDH1KD tx – kills HT-1080 cells with IDH1 knockdown | HT-1080 IDH1 knockdown viability, ATP luminescence, 48 h | Potency, µM (top dose mostly 46.1 µM), for the others: top-dose activity, negative = toxicity, most hits filed as cytotoxic | 360,000 compounds, 2% hits;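 further: 0% = DMSO wells and -100% = cell-free medium wells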
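Assay cells: HT-1080 with IDH1 knockdown, 750 per well, RPMI/5% FBS. Exposure: 48 h at 37 °C following 2 h pre-incubation. Read: CellTiter-Glo luminescence; fitted concentration-response, curve class assigned.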
SW480 rerep – inducers of DNA re-replication in SW480 colon cancer cells; SW480 DNA re-replication, Hoechst DNA content imaging, 48 h; Potency, µM (doses to about 46.1 µM), inactives show at the highest dose re-replication activation, most hits filed as activators; 340,000 compounds, 1.8% hits; AID 624297; further: % of control where 0% means no effect; nearly all actives have a fitted effect of over 55% in size
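Cells (250 per well) received 23 nL compound or DMSO by pin tool and were kept 48 hr at 37 C, 5% CO2. Nuclei were then stained with Hoechst for 40 min and scanned for DNA content.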
KB-3-1 tox – KB-3-1 parental cell cytotoxicity; KB-3-1 viability, CellTiter-Glo ATP luminescence, 72 h; Potency, µM (titrated, usually from 46.1 µM), hits mostly cytotoxic; AID 1347075; 400,000 compounds, 1.4% hits; further: on the % scale 0 is the no-effect control and ±100 the full control effect; nearly all actives have a fitted effect of over 60% in size
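Viability of parental KB-3-1 cells, measured by CellTiter-Glo luminescence, followed a 72 h incubation at 37 °C with pinned compounds in phenol-red-free DMEM containing 10% FBS.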
MCF10A rereplic – inducers of DNA re-replication in MCF 10A breast cells; Potency, µM (highest dose often 46.1 µM), without a hit: at the top dose activity, positive = re-replication, usual class: activators; MCF 10A DNA re-replication, Hoechst nuclear intensity, 48 h; 350,000 compounds, 2.9% hits; further: % of control where 0% means no effect; nearly all actives have a fitted effect of over 50% in size
HT1080NT lethal – kills 2HG-producing HT-1080-NT fibrosarcoma cells. HT-1080-NT fibrosarcoma viability, CellTiter-Glo ATP luminescence, 48 h. Potency, µM (titrated, usually from 46.1 µM), for inactives: at the highest dose activity, negative = less viability, hits mostly cytotoxic. 360,000 compounds, 1.6% hits. AID 686970;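 further: NT is the 2HG producing partner of a matched IDH1 knockdown line; 0% = DMSO-treated cells and -100% = media-only wells without cells; nearly all actives have a fitted effect of over 55% in size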
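HT-1080-NT fibrosarcoma cells (2HG-overproducing), 750 cells/well in RPMI with 5% FBS, dosed after 2 h and incubated 48 h at 37C. CellTiter-Glo luminescence normalized to DMSO and no-cell wells; concentration-response curves fitted and classed.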
KB-V1 cytotox – kills drug-selected multidrug resistant KB-V1 cells; AID 1347076; KB-V1 MDR cells viability, CellTiter-Glo, 72 h; 400,000 compounds, 3.4% hits; Potency, µM (series often up to 46.1 µM), most hits filed as cytotoxic; further: on the % scale 0 is the no-effect control and ±100 the full control effect; nearly all actives have a fitted effect of over 60% in size
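KB-V1 MDR subline cells in DMEM (phenol-red free, 10% FBS) exposed to compounds in qHTS concentration series for 72 h at 37 degrees C. Viability read by CellTiter-Glo luminescence; concentration-effect curves fitted after normalization and correction.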
* marks the source's active call; other numbers are inactive results; i = inactive; ? = inconclusive; · = no result shown; [ ] = another dose, or the depositor's remark. Only some compounds are listed: those with a hit (about 8% of all), similar ones and a draw of the others. The call rests on the fitted dose curve; in most records, active means well fitted curve in the direction sought with a large enough effect; inconclusive means small, poorly fitted or top-dose-only effect, or another doubt; inactive means no such curve, though single readings can be large; an effect the other way counts as inactive or inconclusive. Potency means the concentration at half of the fitted maximal effect.

SMILES	HT1080 IDH1KD tx	SW480 rerep	KB-3-1 tox	MCF10A rereplic	HT1080NT lethal	KB-V1 cytotox
CCCC(=O)NC(c1cccs1)c1cc([N+](=O)[O-])c2cccnc2c1O (configuration not stated)	?	?	?	?	-29%	?
C/C(CC(=O)Nc1ccc(Cl)c(C(F)(F)F)c1)=N\NC(=O)c1cccc(O)c1	3%	-2%	?	0%	4%	i
CCCN(C(=O)CCn1cnc2onc(-c3ccc(F)cc3)c2c1=O)c1ccccc1C	·	·	i	·	·	i
CCN1C[C@@H]2[C@@H]3C(=O)N(Cc4ccccc4)C(=O)[C@@H]3[C@](Cc3ccccc3)(C1=O)N2C(=O)c1ccc(Cl)c(Cl)c1	2%	-28%	?	?	-3%	18µM*
O=C(CSc1nnc(-c2ccccc2)o1)Nc1ccccc1F	?	0%	i	0%	-30%	?
CCn1c(Cc2cccc3ccccc23)nnc1SCC(=O)Nc1nccs1	3%[9.24 µM]	-7%	i	-2%	-10%	18µM*
C[C@H](O)C#Cc1ccc2c(c1)O[C@@H](CN(C)C(=O)c1ccncc1)[C@@H](C)CN([C@H](C)CO)S2(=O)=O	-11%	·	i	·	-4%	i
Cc1ccc(NC(=O)c2ccc(N3CCOCC3)c([N+](=O)[O-])c2)cc1S(=O)(=O)N1CCOCC1	-15%	-10%	21µM*	1%	-3%	?
CC(=O)C1=C(C)NC(SCc2cccc([N+](=O)[O-])c2)=C(C#N)C1c1ccco1 (configuration not stated)	-9%	?	i	14%	0%	10µM*
Cc1cc(C(=O)CSc2nnc(-c3cccnc3)n2-c2ccccc2F)c(C)n1C	-4%	?	?	-50%[0.0737 µM]	-5%	?
Cc1ccc(C(=O)Nc2nnc(SCC(=O)N3CCCc4ccccc43)s2)cc1	-6%	4%	i	?	0%	23µM*
COc1ccc2c(c1)CCCC(Br)C2=O (configuration not stated)	-23%	18µM*	?	?	-6%	?
NC(=O)c1ccccc1NC(=S)NC(=O)CCc1ccccc1	3.3µM*	3.3µM*	i	5.8µM*	3.3µM*	i
O=Nc1c(O)[nH]c2ccc(Cl)c(Cl)c12	?	1%	0.41µM*	18%	?	?
Cc1ccc(C(=O)Nc2nc(-c3ccccn3)cs2)o1	?	14%	?	1%	-17%	i
O=C(NCc1cccnc1)c1cc(-c2ccccc2)on1	-6%	-4%	i	0%	-21%	?
COc1cccc(-n2c(-c3ccco3)nc3nc4ccccc4nc32)c1	13%	-694%	i	-10%	17%	i
COc1ccc(C)cc1Nc1n[n+](-c2ccccc2)c(-c2ccc(SC)cc2)s1	18µM*	?	?	?	?	?
O=C(NN=Cc1c(O)ccc2ccccc12)c1ccncc1	?	24%	i	?	?	0.46µM*
CCN(CC)S(=O)(=O)c1ccc(/C=C/C(=O)Nc2ccc(F)c(F)c2F)cc1	?	7%	4.6µM*	-4%	-23%	?
Cc1ccc(C(C)C)c(OCc2ccc(C(=O)N/N=C/c3ccc(O)cc3O)cc2)c1	2.9µM*	?	i	?	6.5µM*	?
CC(=O)NC1CCN(C(=O)N2CCCC2)CC1	0%	-13%	i	0%	3%	i
O=C(NCc1ccc(F)cc1)C(=O)NCC(c1cccs1)S(=O)(=O)c1cccs1 (configuration not stated)	·	·	i	·	·	i
CCn1c(SCC(=O)N(C)CCC#N)nc2cc(S(=O)(=O)N3CCOCC3)ccc21	0%	-5%	i	-1%	2%	i
CC(=O)c1ccc(OCCCC(=O)Nc2cccc(S(=O)(=O)N(C)C)c2)cc1	-7%	-1%	?	2%	-2%	13µM*
SMILES	HT1080 IDH1KD tx	SW480 rerep	KB-3-1 tox	MCF10A rereplic	HT1080NT lethal	KB-V1 cytotox
CC1CCN(C(=O)CSc2nc(=O)n3ccccc3n2)CC1	2%	-9%	i	0%	4%	i
Cc1cc(N/N=C/c2ccccc2[N+](=O)[O-])nc(-n2nc(C)cc2C)n1	-28%	23%	?	7%	?	?
CC(C)(CNS(=O)(=O)c1ccc2c(c1)OCCO2)N1CCOCC1	2%	2%	i	1%	11%	i
COc1ccc(-n2cc(CNCCCn3ccnc3)c(-c3ccccc3Cl)n2)cc1	-16%	?	i	?	-16%	i
Cc1cc(C)cc(N(CCC(=O)Nc2nnc(C3CC3)s2)S(=O)(=O)c2ccc(Cl)cc2)c1	?	23µM*	?	?	-20%	8.2µM*
Brc1ccc2ncnc(Nc3ccc(N4CCOCC4)cc3)c2c1	-27%	?	?	?	-25%	2.9µM*
COc1ccc(Cl)cc1C(Nc1cccnc1)c1ccc2cccnc2c1O (configuration not stated)	10µM*	7.3µM*	?	?	?	?
COc1ccc(N2CCN(C(=O)CCS(=O)(=O)c3cc(Br)cc4c3N(C(=O)C3CC3)CC4)CC2)cc1	·	·	i	·	·	i
O=C(Nc1nc(-c2cccs2)cs1)c1ccc(S(=O)(=O)N2CCCC2)cc1	?	?	16µM*	13%	?	?
COc1cc(/C=C2\SC(=Nc3ccccc3)N(Cc3ccco3)C2=O)ccc1OC(C)C(=O)O (configuration not stated)	1%	0%	?	?	-12%	i
COc1ccc(/C=N\NC(=O)c2ccccc2Cl)cc1COc1c(F)c(F)c(F)c(F)c1F	?	?	?	9.2µM*	-13%	i
COc1ccc(C(=O)C(OC(=O)c2ccccc2)c2ccccc2)cc1 (configuration not stated)	4%	9%	i	6%	8%	13µM*
FC(F)(F)c1cccc(Sc2nc(-c3ccccc3)nnc2C(F)(F)F)c1	?	?	21µM*	7.3µM*	?	?
Cc1cnccc1CN(C)Cc1nc(Cc2ccccc2Cl)no1	-29%	-4%	21µM*	0%	?	9.2µM*
Cc1cccc(NC(c2ccccc2C)c2ccc3ccc(C)nc3c2O)n1 (configuration not stated)	·	·	i	·	·	i
Cc1nn(C)c(Cl)c1S(=O)(=O)N1CCC(CO)(CCc2ccccc2)CC1	?	-6%	?	17%	-13%	23µM*
O=C(c1ccc(Br)cc1)N1CCN(Cc2ccccc2)CC1	3%	-5%	i	4%	6%	?
Cc1ccc(C2=NN3C(C2)c2ccccc2OC32C(=O)Nc3ccccc32)cc1 (configuration not stated)	?	6%	i	?	?	i
CCOC(=O)C1=NN(c2ccc(Cl)cc2)C(=O)C1	-1%	8%	i	0%	-6%	i
Cc1ccc(/C=N/NC(=O)CCCOc2ccc(Cl)cc2Cl)cc1[N+](=O)[O-]	?	-2%	?	?	?	i
